The test system of the first test is CDKL2.
As usually defined, the Kd is a measure of binding affinity in units of concentration. A lower Kd goes with tighter binding. For `COC(=O)c1cccc(NC(=O)NC2CCN(c3ccnc(Nc4ccc(F)cc4)n3)C2)c1` (centres unmarked) [GSK1379725], the Kd was 680 nM.
Same read-out and setting: the same measure for `O=C(Nc1n[nH]c2cc(-c3ccsc3)ccc12)C1CC1` [SB-732932]: 100 nM; for `O=C(Nc1n[nH]c2nc(-c3cccs3)c(Br)cc12)C1CCCC1` [SB-743341]: 330 nM; for `O=C(Nc1n[nH]c2nc(-c3cccs3)c(Br)cc12)C1CC1` [SB-735297]: 140 nM.

For a further test, the system named is CHEK1.
Take `CS(=O)(=O)CCNCc1nc(-c2ccc3ncnc(Nc4ccc(OCc5ccccc5)c(Cl)c4)c3c2)cs1.Cl` [GW582764]: the Kd is greater than 10000 nM.
Still for that read-out and setting: the same measure for `Cc1ccccc1-c1cc(-c2c[nH]nc2-c2ccccn2)ccn1` [GW680061]: greater than 10000 nM; for `COc1cccc(C2=C(Nc3cc(Cl)c(O)c(Cl)c3)C(=O)NC2=O)c1` [SB-390767]: greater than 10000 nM.
Still for that read-out and setting: the same measure for `COc1ccc(Nc2nccc(N3CCC(NC(=O)c4cc5ccccc5s4)C3)n2)cc1` (centres unmarked) [GSK1379738]: greater than 10000 nM; for `COC(=O)C(Cc1ccccc1)NC(=O)NC1CCN(c2ccnc(Nc3ccc(F)cc3)n2)C1` (centres unmarked) [GSK1379714]: greater than 10000 nM; for `FC(F)(F)c1ccccc1-c1cc(-c2c[nH]nc2-c2ccccn2)ccn1` [GW679396]: greater than 10000 nM.
Same read-out and setting: in the case of `COc1ccc(Nc2nccc(-c3ccc(NC(=O)c4cc5cc(F)ccc5[nH]4)cc3)n2)cc1` [GSK1229496] it was greater than 10000 nM.

Values taken from publication PMC5540273 (PLoS ONE, 2017).
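Also: kd values determined as follow-up on hits from a single-replicate KINOMEscan panel screen.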
